# In PubChem BioAssay (NCATS):
# Records with an inconclusive call do not appear. Where a call stands in place of a potency, no number is given. Where a structure was tested more than once in an assay, its records may differ in their call. Active and inactive are the calls of the source. Unless noted, the call rests on the fitted dose curve.
# Key:
# [1] = Primary qHTS for Vero E6 cytotoxicity: counterscreen for inhibitors of SARS-S pseudo-typed particle cell entry (AID 1479150)
# [2] = Cytotoxicity counterscreen for inhibitors of SARS-CoV-2 cell entry (AID 1645845); further: nearly all actives have a fitted effect of over 50% in size
# Method in brief: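 ATP-content luminescence (ATPLite 1step, 15 min RT) read after 48 h compound exposure of Expi293F cells stably expressing human ACE2; normalized to cells-only wells and media-only wells.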
# [3] = Primary qHTS to identify inhibitors of SARS-CoV-2 cell entry (AID 1645846); settings: activity change, negative = inhibition: at 57.1 µM (top of the series) unless noted; further: nearly all actives have a fitted effect of over 45% in size; further: potency means the concentration at half of the fitted maximal effect
# Method in brief: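 Using luciferase-reporting pseudoviruses carrying Wuhan-Hu-1 spike, the screen tracks entry into stably ACE2-expressing cells over 48 hr. Activity is expressed relative to spike particles versus particles lacking any fusion protein.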
# [4] = Primary qHTS for inhibitors of La Crosse Virus (LACV) - induced cell death in SH-SY5Y cells (AID 1508616; active means well fitted curve in the direction sought with a large enough effect; an effect the other way counts as inactive or inconclusive;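 further: top concentration of the series differs between compounds; higher means more rescue of cells from virus-induced death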)
# Method in brief: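 Screening measures cell viability in LACV-infected SH-SY5Y cultures. Compound was added before virus (0.01 MOI), and ATP was detected by luminescence 6 days later.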
# [5] = biological target: Calcium and integrin-binding protein 1 (Homo sapiens) (UniProt Q99828); assay: Validation qHTS for Identification of Calcium Integrin Binding protein 1 (CIB1) Competitor (AID 1508618; active means well fitted curve in the direction sought with a large enough effect; an effect the other way counts as inactive or inconclusive)
# Sequence of Calcium and integrin-binding protein 1 (Homo sapiens) (Q99828 whole entry, looked up): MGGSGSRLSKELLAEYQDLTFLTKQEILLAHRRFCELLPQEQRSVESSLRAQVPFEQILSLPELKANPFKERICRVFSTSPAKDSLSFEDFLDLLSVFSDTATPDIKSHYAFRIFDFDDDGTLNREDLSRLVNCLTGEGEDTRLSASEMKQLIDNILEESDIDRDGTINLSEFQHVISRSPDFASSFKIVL
# Method in brief: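 Displacement of FITC-alphaIIb peptide (100 nM) from CIB1-GST (1 uM) is monitored by polarization in quantitative HTS format; buffer carries 5 mM CaCl2 and 125 mM NaCl at pH 7.4, incubations are at room temperature.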
# [6] = biological target: Calcium and integrin-binding protein 1 (Homo sapiens) (UniProt Q99828); assay: Primary qHTS for Identification of Calcium Integrin Binding Protein 1 (CIB1) Competitor (AID 1508620; active means well fitted curve in the direction sought with a large enough effect; an effect the other way counts as inactive or inconclusive;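 further: GST tagged CIB1 binding a fluorescein labelled alphaIIb integrin peptide tracer; top concentration of the series differs between compounds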)
# Method in brief: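 CIB1-GST (1 uM final) and compound incubated 15 min at room temperature before adding FITC-alphaIIb peptide tracer (100 nM final). Competition for binding read by fluorescence polarization (ex 480, em 540) after another 15 min at room temperature.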
# [7] = Primary qHTS for small molecule stabilizers of the endoplasmic reticulum resident proteome: Secreted ER Calcium Modulated Protein (SERCaMP) assay (AID 1508630; active means well fitted curve in the direction sought with a large enough effect; an effect the other way counts as inactive or inconclusive)
# Method in brief: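 The SH-SY5Y reporter protocol was run at 3 concentrations up to 38.3 uM (primary) or 11 concentrations (follow-up): 16 h compound, 100 nM thapsigargin for 4 h, then extracellular luciferase luminescence.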
# [8] = A High-Content qHTS Against Drug Library for the Identification of Small Molecules that Inhibit DYT1 Early Onset Primary Dystonia-Associated Cell Pathology (AID 1645839)
# Method in brief: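 High-content imaging quantified EGFP-TorsinA mislocalization in HEK293-derived cells inducibly expressing DYT1 mutant torsinA, after 48 h exposure to compound given together with tetracycline induction. Cell count served as a toxicity channel alongside %pathology.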
# [9] = biological target: Cytochrome P450 2D6 (Homo sapiens) (UniProt P10635); assay: Cytochrome P450 family 2 subfamily D member 6 (CYP2D6) small molecule antagonists: luciferase biochemical (cell-free) qHTS assay (AID 1645840; active means well fitted curve in the direction sought with a large enough effect in the repeat runs; an effect the other way counts as inactive or inconclusive; further: nearly all actives have a fitted effect of over 55% in size; further: potency means the concentration at half of the fitted maximal effect)
# Sequence of Cytochrome P450 2D6 (Homo sapiens) (P10635 whole entry, looked up): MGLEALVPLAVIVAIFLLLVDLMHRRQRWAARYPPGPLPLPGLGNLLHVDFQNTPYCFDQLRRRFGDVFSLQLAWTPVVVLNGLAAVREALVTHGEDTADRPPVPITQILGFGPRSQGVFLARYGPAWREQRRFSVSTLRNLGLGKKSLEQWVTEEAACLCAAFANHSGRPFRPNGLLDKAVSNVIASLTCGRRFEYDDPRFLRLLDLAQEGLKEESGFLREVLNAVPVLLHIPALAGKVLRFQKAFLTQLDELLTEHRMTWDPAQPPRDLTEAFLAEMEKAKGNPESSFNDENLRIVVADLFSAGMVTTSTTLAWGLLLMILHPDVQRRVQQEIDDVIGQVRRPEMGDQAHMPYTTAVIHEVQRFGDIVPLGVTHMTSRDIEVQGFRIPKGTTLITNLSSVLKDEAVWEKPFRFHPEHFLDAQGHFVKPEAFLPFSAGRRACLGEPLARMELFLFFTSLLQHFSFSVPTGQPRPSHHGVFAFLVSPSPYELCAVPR
# Method in brief: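 P450-Glo CYP2D6 system: proluciferin substrate converted by enzyme to luciferin, read by luminescence proportional to activity. Enzyme-substrate mix with compound 10 min at room temperature, then NADPH regeneration 1 h before detection reagent.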
# [10] = biological target: Cytochrome P450 2C9 (Homo sapiens) (UniProt P11712); assay: Cytochrome P450 family 2 subfamily C member 9 (CYP2C9) small molecule antagonists: luciferase biochemical (cell-free) qHTS assay (AID 1645842; active means well fitted curve in the direction sought with a large enough effect in the repeat runs; an effect the other way counts as inactive or inconclusive; further: nearly all actives have a fitted effect of over 55% in size)
# Sequence of Cytochrome P450 2C9 (Homo sapiens) (P11712 whole entry, looked up): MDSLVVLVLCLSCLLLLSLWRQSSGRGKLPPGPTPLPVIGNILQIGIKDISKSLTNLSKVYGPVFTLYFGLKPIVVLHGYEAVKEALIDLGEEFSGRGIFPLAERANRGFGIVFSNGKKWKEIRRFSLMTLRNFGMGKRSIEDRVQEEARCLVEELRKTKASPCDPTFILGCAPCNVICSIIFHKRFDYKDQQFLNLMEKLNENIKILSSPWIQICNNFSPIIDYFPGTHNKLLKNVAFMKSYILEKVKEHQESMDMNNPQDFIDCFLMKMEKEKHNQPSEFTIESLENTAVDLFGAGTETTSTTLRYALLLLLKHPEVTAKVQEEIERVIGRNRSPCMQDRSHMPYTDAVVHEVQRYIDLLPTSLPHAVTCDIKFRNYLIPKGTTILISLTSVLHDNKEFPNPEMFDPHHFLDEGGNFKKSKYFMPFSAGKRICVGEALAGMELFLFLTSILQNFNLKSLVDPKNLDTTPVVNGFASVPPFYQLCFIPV
# Method in brief: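 P450-Glo CYP2C9 system: proluciferin substrate with enzyme in mix containing 0.4% BSA, 10 min at room temperature, then NADPH regeneration solution added and incubated 1 h at 37C. Detection reagent stopped reaction; luminescence read after 20 min as RLU.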
# [11] = Confirmatory qHTS for VERO E6 Cytotoxicity Assay: Counterscreen for SARS-CoV-2 CPE Assay (AID 1508605); further: nearly all actives have a fitted effect of over 60% in size
# [12] = Confirmatory qHTS for activators (rescue) of SARS-CoV-2 Cytopathic Effect (CPE) (AID 1508606); further: potency means the concentration at half of the fitted maximal effect; nearly all actives have a fitted effect of over 70% in size
smiles,measurement,setting,value
O=C(CCCN1CCC(O)(c2ccc(Cl)cc2)CC1)c1ccc(F)cc1,Potency,[1],inactive
same,Potency,[2],inactive
COc1ccc2nc(S(=O)Cc3ncc(C)c(OC)c3C)[nH]c2c1 (stereo not drawn),Potency,[1],inactive
same,Potency,[2],inactive
same,"activity change, negative = inhibition",[3],-4.15%
CCCN1CCC[C@@H]2Cc3[nH]ncc3C[C@H]21,Potency,[4],inactive
same,Potency,[5],inactive
same,Potency,[6],inactive
same,outcome,[7],inactive
same,Potency,[8],inactive
same,Potency,[9],inactive
same,Potency,[10],inactive
CO[C@@]12[C@H](COC(N)=O)C3=C(C(=O)C(C)=C(N)C3=O)N1C[C@@H]1N[C@@H]12,Potency,[1],inactive
same,Potency,[3],4.47 µM (active)
same,"activity change, negative = inhibition",[3],-40.7%
C#Cc1cccc(Nc2ncnc3cc(OCCOC)c(OCCOC)cc23)c1,Potency,[1],inactive
same,Potency,[2],inactive
COc1ccc(OC)c(C(O)CNC(=O)CN)c1 (stereo not drawn),Potency,[1],inactive
same,Potency,[2],inactive
same,"activity change, negative = inhibition",[3],-24%
CC(O)(CS(=O)(=O)c1ccc(F)cc1)C(=O)Nc1ccc(C#N)c(C(F)(F)F)c1 (stereo not drawn),Potency,[4],inactive
same,Potency,[5],inactive
same,Potency,[6],inactive
same,outcome,[7],inactive
same,Potency,[2],inactive
same,"activity change, negative = inhibition",[3],-21.9%
Cn1cnc([N+](=O)[O-])c1Sc1ncnc2nc[nH]c12,Potency,[1],inactive
same,Potency,[3],inactive
same,"activity change, negative = inhibition",[3],-53.9%
CN1C(=O)CC(C)(c2ccccc2)C1=O (stereo not drawn),Potency,[1],inactive
same,Potency,[2],inactive
same,"activity change, negative = inhibition",[3],-13.4%
c1ccc2c(c1)OCC(C1=NCCN1)O2 (stereo not drawn),Potency,[4],inactive
same,Potency,[5],inactive
same,Potency,[6],inactive
same,outcome,[7],inactive
same,Potency,[9],19.5 µM (active)
same,Potency,[10],inactive
C=C[C@H]1CN2CC[C@H]1C[C@@H]2[C@@H](O)c1ccnc2ccc(OC)cc12,Potency,[1],inactive
same,Potency,[2],inactive
Cn1c(=O)c2c(ncn2CC(O)CO)n(C)c1=O (stereo not drawn),Potency,[1],inactive
same,Potency,[2],inactive
same,Potency,[3],inactive
same,"activity change, negative = inhibition",[3],4.29%
CC(=O)O[C@]1(C(C)=O)CC[C@H]2[C@@H]3C=C(Cl)C4=CC(=O)[C@@H]5C[C@@H]5[C@]4(C)[C@H]3CC[C@@]21C,Potency,[1],inactive
same,Potency,[2],inactive
O=c1c(O)c(-c2ccc(O)c(O)c2)oc2cc(O)cc(O)c12,Potency,[1],inactive
same,Potency,[2],inactive
COc1cc(C(C)=O)ccc1OCCCN1CCC(c2noc3cc(F)ccc23)CC1,Potency,[11],inactive
same,Potency,[12],11.2 µM (active)
CC1(CN2CCC(n3c(=O)[nH]c4ccccc43)CC2)OCc2ccccc2-n2cccc21 (stereo not drawn),Potency,[11],inactive
same,Potency,[2],inactive
same,"activity change, negative = inhibition",[3],-26.7%
Cc1ccccc1C(OCCN(C)C)c1ccccc1 (stereo not drawn),Potency,[1],inactive
same,Potency,[2],inactive
COc1cc2c(cc1OC)C(=O)C(CC1CCN(Cc3ccccc3)CC1)C2 (stereo not drawn),Potency,[1],inactive
same,Potency,[2],inactive
same,"activity change, negative = inhibition",[3],-29.7%
